# Source: PMC11006913
# Residue numbers refer to the chain shown, from its start.
# Tests used:
# Test in all cases: PBM; 200 nM protein, PBS
# Conditions in all cases: dsDNA, one strand shown
# [1] = target: PRRX1 (Homo sapiens, UniProt P54821 80-166, F113S)
# [2] = target: PRRX1 (Homo sapiens, UniProt P54821 80-166)
# [3] = target: T1, SIX6 (Homo sapiens, UniProt O95475 114-200, T165P)
# T1 sequence: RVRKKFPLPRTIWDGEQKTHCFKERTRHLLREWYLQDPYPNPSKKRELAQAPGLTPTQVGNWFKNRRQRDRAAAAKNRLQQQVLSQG
# [4] = target: T2, SIX6 (Homo sapiens, UniProt O95475 114-200, H141N)
# T2 sequence: T1 sequence with H28N, P52T
# [5] = target: T3, SIX6 (Homo sapiens, UniProt O95475 114-200, T165A)
# T3 sequence: T1 sequence with P52A
# [6] = target: T4, SIX6 (Homo sapiens, UniProt O95475 114-200, T139Q)
# T4 sequence: T1 sequence with T26Q, P52T
# [7] = target: T5, SIX6 (Homo sapiens, UniProt O95475 114-200, L167M)
# T5 sequence: T1 sequence with P52T, L54M
# [8] = target: T6, SIX6 (Homo sapiens, UniProt O95475 114-200, T165G)
# T6 sequence: T1 sequence with P52G
# [9] = target: T7, SIX6 (Homo sapiens, UniProt O95475 114-200, L167V)
# T7 sequence: T1 sequence with P52T, L54V
# [10] = target: T8, SIX6 (Homo sapiens, UniProt O95475 114-200)
# T8 sequence: T1 sequence with P52T
# [11] = target: T9, SIX6 (Homo sapiens, UniProt O95475 114-200, T165I)
# T9 sequence: T1 sequence with P52I
# Sequence of PRRX1 (Homo sapiens, UniProt P54821 80-166, F113S) (P54821 80-166 F113S): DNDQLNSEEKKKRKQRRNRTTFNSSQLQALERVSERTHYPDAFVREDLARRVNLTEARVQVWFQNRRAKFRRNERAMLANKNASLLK
# Sequence of PRRX1 (Homo sapiens, UniProt P54821 80-166) (P54821 80-166): as the sequence (P54821 80-166 F113S) above, with S34F counted along it
sequence,measurement,setting,value
ATTTTTAA,binding signal,[1],"10.4 upbm affinity estimate (log intensity, higher = more binding, comparable within an allelic series)"
same,binding signal,[2],"12 upbm affinity estimate (log intensity, higher = more binding, comparable within an allelic series)"
GCGCCAGA,binding signal,[1],"9.32 upbm affinity estimate (log intensity, higher = more binding, comparable within an allelic series)"
same,binding signal,[2],"9.56 upbm affinity estimate (log intensity, higher = more binding, comparable within an allelic series)"
CCTGGAAC,binding signal,[1],"9.61 upbm affinity estimate (log intensity, higher = more binding, comparable within an allelic series)"
same,binding signal,[2],"9.32 upbm affinity estimate (log intensity, higher = more binding, comparable within an allelic series)"
CCCAGGGA,binding signal,[1],"9.4 upbm affinity estimate (log intensity, higher = more binding, comparable within an allelic series)"
same,binding signal,[2],"9.28 upbm affinity estimate (log intensity, higher = more binding, comparable within an allelic series)"
AGGAGAGC,binding signal,[1],"9.35 upbm affinity estimate (log intensity, higher = more binding, comparable within an allelic series)"
same,binding signal,[2],"9.36 upbm affinity estimate (log intensity, higher = more binding, comparable within an allelic series)"
CTGGATCC,binding signal,[3],"9.18 upbm affinity estimate (log intensity, higher = more binding, comparable within an allelic series)"
CCGATCCG,binding signal,[3],"9.19 upbm affinity estimate (log intensity, higher = more binding, comparable within an allelic series)"
GGATCCGA,binding signal,[3],"9.08 upbm affinity estimate (log intensity, higher = more binding, comparable within an allelic series)"
GACGATCC,binding signal,[3],"9.26 upbm affinity estimate (log intensity, higher = more binding, comparable within an allelic series)"
GGATCCCC,binding signal,[3],"9.23 upbm affinity estimate (log intensity, higher = more binding, comparable within an allelic series)"
CGGATCAG,binding signal,[3],"9.26 upbm affinity estimate (log intensity, higher = more binding, comparable within an allelic series)"
CTCCGTAC,binding signal,[1],"9.47 upbm affinity estimate (log intensity, higher = more binding, comparable within an allelic series)"
same,binding signal,[2],"9.24 upbm affinity estimate (log intensity, higher = more binding, comparable within an allelic series)"
GGATCGGA,binding signal,[3],"9.23 upbm affinity estimate (log intensity, higher = more binding, comparable within an allelic series)"
CTGATACA,binding signal,[4],"11 upbm affinity estimate (log intensity, higher = more binding, comparable within an allelic series)"
same,binding signal,[5],"11 upbm affinity estimate (log intensity, higher = more binding, comparable within an allelic series)"
CCGATACG,binding signal,[3],"9.12 upbm affinity estimate (log intensity, higher = more binding, comparable within an allelic series)"
CGGATACC,binding signal,[3],"9.26 upbm affinity estimate (log intensity, higher = more binding, comparable within an allelic series)"
GGATCCAC,binding signal,[3],"9.18 upbm affinity estimate (log intensity, higher = more binding, comparable within an allelic series)"
TAAACTCA,binding signal,[1],"10.1 upbm affinity estimate (log intensity, higher = more binding, comparable within an allelic series)"
same,binding signal,[2],"11.1 upbm affinity estimate (log intensity, higher = more binding, comparable within an allelic series)"
CGATACAC,binding signal,[4],"11.1 upbm affinity estimate (log intensity, higher = more binding, comparable within an allelic series)"
same,binding signal,[6],"11.2 upbm affinity estimate (log intensity, higher = more binding, comparable within an allelic series)"
same,binding signal,[5],"11 upbm affinity estimate (log intensity, higher = more binding, comparable within an allelic series)"
CCGGATCA,binding signal,[3],"9.33 upbm affinity estimate (log intensity, higher = more binding, comparable within an allelic series)"
CCTGGATC,binding signal,[3],"9.18 upbm affinity estimate (log intensity, higher = more binding, comparable within an allelic series)"
CCGGATCC,binding signal,[3],"9.14 upbm affinity estimate (log intensity, higher = more binding, comparable within an allelic series)"
GATATGGC,binding signal,[3],"9.27 upbm affinity estimate (log intensity, higher = more binding, comparable within an allelic series)"
GCGATCCC,binding signal,[3],"9.24 upbm affinity estimate (log intensity, higher = more binding, comparable within an allelic series)"
GCGGATCC,binding signal,[3],"9.05 upbm affinity estimate (log intensity, higher = more binding, comparable within an allelic series)"
ACCGATCG,binding signal,[3],"9.18 upbm affinity estimate (log intensity, higher = more binding, comparable within an allelic series)"
GAGGATCC,binding signal,[3],"9.19 upbm affinity estimate (log intensity, higher = more binding, comparable within an allelic series)"
ACGGATCG,binding signal,[3],"9.19 upbm affinity estimate (log intensity, higher = more binding, comparable within an allelic series)"
AGGGATCG,binding signal,[3],"9.2 upbm affinity estimate (log intensity, higher = more binding, comparable within an allelic series)"
GGGGATCA,binding signal,[3],"9.12 upbm affinity estimate (log intensity, higher = more binding, comparable within an allelic series)"
CGTGATCC,binding signal,[3],"9.16 upbm affinity estimate (log intensity, higher = more binding, comparable within an allelic series)"
CAGGGATC,binding signal,[3],"9.11 upbm affinity estimate (log intensity, higher = more binding, comparable within an allelic series)"
GCCGATAC,binding signal,[3],"9.22 upbm affinity estimate (log intensity, higher = more binding, comparable within an allelic series)"
CGGATCGC,binding signal,[3],"9.17 upbm affinity estimate (log intensity, higher = more binding, comparable within an allelic series)"
ACTACAAT,binding signal,[3],"10.1 upbm affinity estimate (log intensity, higher = more binding, comparable within an allelic series)"
GCTATCAC,binding signal,[3],"9.24 upbm affinity estimate (log intensity, higher = more binding, comparable within an allelic series)"
GGGATCCA,binding signal,[3],"9.27 upbm affinity estimate (log intensity, higher = more binding, comparable within an allelic series)"
GGGATACC,binding signal,[3],"9.29 upbm affinity estimate (log intensity, higher = more binding, comparable within an allelic series)"
GCGATACC,binding signal,[4],"11 upbm affinity estimate (log intensity, higher = more binding, comparable within an allelic series)"
same,binding signal,[3],"9.27 upbm affinity estimate (log intensity, higher = more binding, comparable within an allelic series)"
same,binding signal,[7],"10.3 upbm affinity estimate (log intensity, higher = more binding, comparable within an allelic series)"
same,binding signal,[6],"11.1 upbm affinity estimate (log intensity, higher = more binding, comparable within an allelic series)"
CATATCAC,binding signal,[4],"11.1 upbm affinity estimate (log intensity, higher = more binding, comparable within an allelic series)"
same,binding signal,[8],"11.1 upbm affinity estimate (log intensity, higher = more binding, comparable within an allelic series)"
same,binding signal,[5],"11 upbm affinity estimate (log intensity, higher = more binding, comparable within an allelic series)"
same,binding signal,[9],"10.9 upbm affinity estimate (log intensity, higher = more binding, comparable within an allelic series)"
CATAACAC,binding signal,[4],"10 upbm affinity estimate (log intensity, higher = more binding, comparable within an allelic series)"
same,binding signal,[8],"10.3 upbm affinity estimate (log intensity, higher = more binding, comparable within an allelic series)"
same,binding signal,[6],"10.4 upbm affinity estimate (log intensity, higher = more binding, comparable within an allelic series)"
same,binding signal,[5],"10.1 upbm affinity estimate (log intensity, higher = more binding, comparable within an allelic series)"
same,binding signal,[10],"10.1 upbm affinity estimate (log intensity, higher = more binding, comparable within an allelic series)"
same,binding signal,[11],"10.1 upbm affinity estimate (log intensity, higher = more binding, comparable within an allelic series)"
AACGATAC,binding signal,[4],"11.1 upbm affinity estimate (log intensity, higher = more binding, comparable within an allelic series)"
same,binding signal,[8],"11.2 upbm affinity estimate (log intensity, higher = more binding, comparable within an allelic series)"
same,binding signal,[6],"11.2 upbm affinity estimate (log intensity, higher = more binding, comparable within an allelic series)"
same,binding signal,[5],"11 upbm affinity estimate (log intensity, higher = more binding, comparable within an allelic series)"
same,binding signal,[9],"10.9 upbm affinity estimate (log intensity, higher = more binding, comparable within an allelic series)"
CGATACCG,binding signal,[3],"9.14 upbm affinity estimate (log intensity, higher = more binding, comparable within an allelic series)"
CGCGGATC,binding signal,[3],"9.18 upbm affinity estimate (log intensity, higher = more binding, comparable within an allelic series)"
GGGGATAC,binding signal,[3],"9.17 upbm affinity estimate (log intensity, higher = more binding, comparable within an allelic series)"
